{
  "source": "PubChem BioAssay AID1963322",
  "about": "(National Center for Advancing Translational Sciences (NCATS), 2024)",
  "note": "Results filed as inconclusive are left out. Active and inactive are the calls of the source. Calls come from the whole dose curve.",
  "data": [
    {"target": "cAMP-dependent protein kinase catalytic subunit alpha (Homo sapiens) (UniProt P17612)", "assay": "Protein Kinase A (PKA-HiBiT) SDR gain of signal screen", "conditions": "PKA-HiBiT structural dynamics response (SDR), luminescence gain of signal; series mostly up to 32.9 µM; activity change, positive = signal gain: at the top concentration", "how_it_was_run": "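Gain of luminescent signal after Nano-Glo HiBiT detection (10 min, RT) was the read-out. Beforehand, compounds were incubated 30 min at room temperature in the dark with 10 nM final PKA-N-HiBiT, with H-89 as positive control.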", "values": [
      {"smiles": "COc1cc2ncnc(Oc3cccc(NC(=O)Nc4cc(C(C)(C)C(F)(F)F)on4)c3)c2cc1OC", "activity change, positive = signal gain": "1.41% (inactive)"},
      {"smiles": "COc1cc(N2CCC(N3CCN(C)CC3)CC2)ccc1Nc1ncc(Cl)c(Nc2ccccc2P(C)(C)=O)n1", "Potency": "5.55 µM (active)"},
      {"smiles": "Cn1cc(-c2[nH]c3cc(NC(=O)[C@H](N)C4CCCCC4)cc4c3c2C=NNC4=O)cn1", "Potency": "0.6 µM (active)"},
      {"smiles": "Cc1ccc(NC(=O)N2CCN(c3nc(N)nc4sc(-c5cccnc5)nc34)CC2)cc1", "activity change, positive = signal gain": "4.4% (inactive)"},
      {"smiles": "Nc1ncnc2c1c(-c1cnc3[nH]ccc3c1)nn2C1CCCC1", "activity change, positive = signal gain": "13.7% (inactive)"},
      {"smiles": "C=CC(=O)Nc1cc2c(Nc3ccc(F)c(Cl)c3)ncnc2cc1OCCCN1CCOCC1", "activity change, positive = signal gain": "4.93% (inactive)"},
      {"smiles": "Cc1cn(-c2cc(F)cc(NC(=O)c3ccc(C)c(Nc4nccc(-c5cccnc5)n4)c3)c2)cn1", "activity change, positive = signal gain": "-14.2% (inactive)"},
      {"smiles": "Nc1ncc(-c2cnn(CCO)c2)c2scc(-c3ccc(NC(=O)Nc4cccc(F)c4)cc3)c12", "activity change, positive = signal gain": "3.77% (inactive)"},
      {"smiles": "COc1cc2ncnc(Nc3ccc(F)c(Cl)c3)c2cc1OCCCN1CCOCC1", "activity change, positive = signal gain": "10% (inactive)"},
      {"smiles": "CCn1nc(C2CCN(C(=O)CCO)CC2)nc1-c1cnc(N)c(-c2nnc(C(C)(C)C)o2)n1", "activity change, positive = signal gain": "7.07% (inactive)"},
      {"smiles": "Cc1cc(Nc2cc(N3CCN(C)CC3)nc(Sc3ccc(NC(=O)C4CC4)cc3)n2)n[nH]1", "activity change, positive = signal gain": "-6.42% (inactive)"},
      {"smiles": "Cc1[nH]c(/C=C2\\C(=O)Nc3ccc(S(=O)(=O)Cc4c(Cl)cccc4Cl)cc32)c(C)c1C(=O)N1CCC[C@@H]1CN1CCCC1", "activity change, positive = signal gain": "-38.9% (inactive)"},
      {"smiles": "COc1cc(N2CCN(C)CC2)ccc1Nc1nc(N)c(C(=O)c2c(Cl)cccc2Cl)s1", "activity change, positive = signal gain": "-3.27% (inactive)"},
      {"smiles": "N#Cc1ccc2ncnc(NCCc3ccccc3)c2c1", "activity change, positive = signal gain": "-3.27% (inactive)"}
    ]}
  ]
}
